Data reported in PubChem BioAssay (EPA / NIEHS).
Calls of active or inactive are those of the source. The calls were made as follows: active = hit-call score of the fitted dose curve at least 0.9, where 1 is the maximum; inactive = score below 0.9.

What was measured:
Settings in all cases: mRNA level, 48 h; actives raise or lower the signal
[1] = read-out: ATP-citrate lyase (ACLY), ACLY (gene 47); assay: LTEA_HepaRG_ACLY: Life Technologies and Expression Analysis (LTEA) Assay for ATP-citrate lyase (ACLY) using HepaRG (AID 2283466)
Summary of the method: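 HepaRG, 48 h exposure, 8-pt half-log dilutions (top 100 uM), 0.5% DMSO. Readout: ACLY mRNA, TaqMan qRT-PCR, housekeeping-normalized (ACTB/GAPDH/POLR2A). Bidirectional curve fit vs DMSO.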

[2] = read-out: Alkaline Phosphatase, Placental (ALPP) gene, ALPP (gene 250); assay: LTEA_HepaRG_ALPP: Life Technologies and Expression Analysis (LTEA) Assay for Alkaline Phosphatase, Placental (ALPP) gene using HepaRG (AID 2283468);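 as to AC50: differentiated human HepaRG liver cells in serum-free induction medium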
Summary of the method: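 ALPP transcript level, measured by qRT-PCR and normalized to three housekeeping genes (ACTB, GAPDH, POLR2A), after 48 h dosing of differentiated HepaRG in serum-free induction medium. Top concentration 100 uM with half-log dilutions (8 points, 0.5% DMSO, duplicates); bidirectional fitting relative to DMSO.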

[3] = read-out: Bcl-2 (BAD) gene, BAD (gene 572); assay: LTEA_HepaRG_BAD: Life Technologies and Expression Analysis (LTEA) Assay for Bcl-2 (BAD) gene using HepaRG (AID 2283469)
Summary of the method: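 BAD transcript change, measured by qRT-PCR against three housekeeping genes and fitted in both directions relative to 0.5% DMSO, after 48 h chemical treatment of human HepaRG liver cells at concentrations up to 100 uM.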

[4] = read-out: Bcl-2 (BAX) gene, BAX (gene 581); assay: LTEA_HepaRG_BAX: Life Technologies and Expression Analysis (LTEA) Assay for Bcl-2 (BAX) gene using HepaRG (AID 2283470)
Summary of the method: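 Concentration-response endpoint fitted in both directions relative to 0.5% DMSO vehicle. Human HepaRG cultures receive test chemicals for 48 h at up to 100 uM; BAX mRNA is quantified by qRT-PCR against housekeeping genes.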

[5] = read-out: adenosine kinase (ADK) gene, ADK (gene 132); assay: LTEA_HepaRG_ADK: Life Technologies and Expression Analysis (LTEA) Assay for adenosine kinase (ADK) gene using HepaRG (AID 2283471)
Summary of the method: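 Read-out is ADK transcript level measured by qRT-PCR and normalised to three housekeeping genes. Cells are human HepaRG, dosed for 48 h at up to 100 uM in 0.5% DMSO. Gain or loss of signal is fitted against DMSO controls.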

[6] = read-out: Alpha-fetoprotein (AFP) gene, AFP (gene 174); assay: LTEA_HepaRG_AFP: Life Technologies and Expression Analysis (LTEA) Assay for Alpha-fetoprotein (AFP) gene using HepaRG (AID 2283472)
Summary of the method: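 After a 48 h plating period, cells are moved to serum-free induction medium and dosed in duplicate (100 uM maximum, half-log dilutions, 0.5% DMSO) for another 48 h. Total RNA goes to TaqMan qRT-PCR; AFP signal is housekeeping-normalized.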

BCL2L11 (gene 10018) = assay: LTEA_HepaRG_BCL2L11: Life Technologies and Expression Analysis (LTEA) Assay for Bcl-2 (BCL2L11) gene using HepaRG (AID 2283473)
Summary of the method: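 BCL2L11 transcript levels are measured by Fluidigm qRT-PCR, normalized to three housekeeping genes. HepaRG cultures were plated 48 h, then treated 48 h with test chemical (top 100 uM, half-log, 0.5% DMSO vehicle); curves were fitted bidirectionally against DMSO.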

[7] = read-out: Apolipoprotein A-V (APOA5) gene, APOA5 (gene 116519); assay: LTEA_HepaRG_APOA5: Life Technologies and Expression Analysis (LTEA) Assay for Apolipoprotein A-V (APOA5) gene using HepaRG (AID 2283474)
Summary of the method: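 APOA5 transcript levels were quantified by qRT-PCR, normalized to three housekeeping genes, after 48 h chemical treatment of HepaRG cells (8 points, 100 uM maximum, half-log steps, 0.5% DMSO). Curves fitted in both directions against vehicle.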

[8] = read-out: Apoptosis regulator Bcl-2 (Homo sapiens) (UniProt P10415); assay: LTEA_HepaRG_BCL2: Life Technologies and Expression Analysis (LTEA) Assay for Bcl-2 gene using HepaRG (AID 2283475);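 also: BCL2 transcript by TaqMan qRT-PCR normalised to ACTB GAPDH and POLR2A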
Summary of the method: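 Expression change of BCL2 mRNA in HepaRG after 48 h dosing, quantified by TaqMan qRT-PCR against three endogenous controls. Concentration-response used eight points up to 100 uM, vehicle 0.5% DMSO.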

Caspase-3 (Homo sapiens) = Caspase-3 (Homo sapiens) (UniProt P42574); assay: LTEA_HepaRG_CASP3: Life Technologies and Expression Analysis (LTEA) Assay for cysteine-aspartic acid protease (CASP3) using HepaRG (AID 2283477)
Sequence of Caspase-3 (Homo sapiens) (P42574 whole entry, looked up): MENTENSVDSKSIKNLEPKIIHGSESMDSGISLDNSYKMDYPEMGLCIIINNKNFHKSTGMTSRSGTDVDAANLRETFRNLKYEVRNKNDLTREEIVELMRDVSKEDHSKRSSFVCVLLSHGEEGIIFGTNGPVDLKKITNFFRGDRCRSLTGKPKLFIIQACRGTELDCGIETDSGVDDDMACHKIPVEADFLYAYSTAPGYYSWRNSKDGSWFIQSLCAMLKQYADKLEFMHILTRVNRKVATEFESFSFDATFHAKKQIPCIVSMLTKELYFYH
Summary of the method: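 Expression of CASP3 was quantified by TaqMan qRT-PCR against three housekeeping genes (ACTB, GAPDH, POLR2A), bidirectionally versus 0.5% DMSO. HepaRG cultures received compounds in duplicate, top 100 uM with half-log steps, for 48 h in serum-free induction medium.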

[9] = read-out: Cytochrome P450 (CYP24A1), CYP24A1 (gene 1591); assay: LTEA_HepaRG_CYP24A1: Life Technologies and Expression Analysis (LTEA) Assay for Cytochrome P450 (CYP24A1) using HepaRG (AID 2283478)
Summary of the method: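 mRNA of CYP24A1 quantified by TaqMan qRT-PCR (ACTB/GAPDH/POLR2A normalization) after 48 h chemical exposure of HepaRG cells, top concentration 100 uM, half-log steps, 0.5% DMSO vehicle, duplicates. Curves fitted bidirectionally against DMSO baseline.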

[10] = read-out: Cytochrome P450 (CYP1A2), CYP1A2 (gene 1544); assay: LTEA_HepaRG_CYP1A2: Life Technologies and Expression Analysis (LTEA) Assay for Cytochrome P450 (CYP1A2) using HepaRG (AID 2283479)
Summary of the method: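 CYP1A2 transcript measured by TaqMan qRT-PCR against three housekeeping genes after 48-hour chemical exposure of HepaRG cells. Eight-point half-log series topping at 100 uM in 0.5% DMSO, duplicates; gain or loss fitted relative to vehicle.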

[11] = read-out: cysteine-aspartic acid protease (CASP8), CASP8 (gene 841); assay: LTEA_HepaRG_CASP8: Life Technologies and Expression Analysis (LTEA) Assay for cysteine-aspartic acid protease (CASP8) using HepaRG (AID 2283480)
Summary of the method: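 HepaRG, 48 h exposure, duplicate wells; 8 conc, half-log from 100 uM, 0.5% DMSO. Serum-free induction medium. CASP8 mRNA by TaqMan qRT-PCR, norm. ACTB/GAPDH/POLR2A; gain/loss fitted vs DMSO.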

[12] = read-out: Cytochrome P450 (CYP2B6), CYP2B6 (gene 1555); assay: LTEA_HepaRG_CYP2B6: Life Technologies and Expression Analysis (LTEA) Assay for Cytochrome P450 (CYP2B6) using HepaRG (AID 2283481)
Summary of the method: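 CYP2B6 transcript level quantified by qRT-PCR against three housekeeping genes, fitted bidirectionally relative to DMSO. HepaRG cultures received chemicals for 48 h, 8-point half-log series from 100 uM in 0.5% DMSO, duplicate wells, serum-free induction medium.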

[13] = read-out: Cytochrome P450 2C19 (Homo sapiens) (UniProt P33261); assay: LTEA_HepaRG_CYP2C19: Life Technologies and Expression Analysis (LTEA) Assay for CYP2C19 using HepaRG (AID 2283482)
Summary of the method: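 CYP2C19 transcript levels by qRT-PCR, normalized to three housekeeping genes, in HepaRG cells after 48 h chemical exposure. Eight-point half-log series topping at 100 uM, 0.5% DMSO vehicle. Increases and decreases both fitted against DMSO.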

CYP2C8 (gene 1558) = assay: LTEA_HepaRG_CYP2C8: Life Technologies and Expression Analysis (LTEA) Assay for CYP2C8 using HepaRG (AID 2283483)
Summary of the method: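 CYP2C8 mRNA induction or loss, by qRT-PCR normalized to ACTB/GAPDH/POLR2A, is read in HepaRG cells after 48 h treatment. Concentrations run from 100 uM down in half-log dilutions, with 0.5% DMSO as vehicle and baseline.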

CYP2C9 (gene 1559) = assay: LTEA_HepaRG_CYP2C9: Life Technologies and Expression Analysis (LTEA) Assay for CYP2C9 using HepaRG (AID 2283484)
Summary of the method: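 Cells plated 48 h, switched to serum-free induction medium, then treated in duplicate for 48 h at eight concentrations (max 100 uM, 0.5% DMSO). RNA then analysed by qRT-PCR for CYP2C9; curves fitted in both directions relative to DMSO.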

CYP2E1 (gene 1571) = assay: LTEA_HepaRG_CYP2E1: Life Technologies and Expression Analysis (LTEA) Assay for CYP2E1 using HepaRG (AID 2283485)
Summary of the method: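 Differentiated HepaRG cells were treated in duplicate for 48 h with chemicals in 0.5% DMSO, from 100 uM downward in half-log dilutions. RNA was then analysed by qRT-PCR for CYP2E1 induction or loss.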

[14] = read-out: Peroxisomal acyl-coenzyme A oxidase 1 (ACOX1) gene, ACOX1 (gene 51); assay: LTEA_HepaRG_ACOX1: Life Technologies and Expression Analysis (LTEA) Assay for Peroxisomal acyl-coenzyme A oxidase 1 (ACOX1) gene using HepaRG (AID 2283467)
Summary of the method: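 Measured by qRT-PCR against three housekeeping genes: ACOX1 transcript change in human HepaRG cells after 48 h dosing. Concentrations ran up to 100 uM in half-log steps. Curves were fitted bidirectionally relative to 0.5% DMSO.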

[15] = read-out: Bcl-2 (BID) gene, BID (gene 637); assay: LTEA_HepaRG_BID: Life Technologies and Expression Analysis (LTEA) Assay for Bcl-2 (BID) gene using HepaRG (AID 2283476)
Summary of the method: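 Gain or loss of BID expression is fitted relative to 0.5% DMSO vehicle. Human HepaRG liver cells received a 48 h chemical exposure over an eight-point concentration range.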

Measured: AC50

Sequence of Cytochrome P450 2C19 (Homo sapiens) (P33261 whole entry, looked up): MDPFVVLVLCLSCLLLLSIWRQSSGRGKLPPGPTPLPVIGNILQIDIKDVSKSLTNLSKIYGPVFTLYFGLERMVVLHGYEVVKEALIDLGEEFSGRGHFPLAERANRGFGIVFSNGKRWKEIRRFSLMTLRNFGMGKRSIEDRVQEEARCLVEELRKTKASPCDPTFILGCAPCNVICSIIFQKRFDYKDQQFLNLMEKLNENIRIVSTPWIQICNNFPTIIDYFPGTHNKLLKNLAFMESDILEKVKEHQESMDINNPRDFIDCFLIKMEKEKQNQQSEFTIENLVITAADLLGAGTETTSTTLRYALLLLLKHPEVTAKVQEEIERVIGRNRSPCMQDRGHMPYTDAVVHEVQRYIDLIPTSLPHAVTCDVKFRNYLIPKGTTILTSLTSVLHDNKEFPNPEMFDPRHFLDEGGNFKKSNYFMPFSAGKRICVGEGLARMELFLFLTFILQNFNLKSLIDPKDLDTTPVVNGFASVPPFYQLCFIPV
Sequence of Apoptosis regulator Bcl-2 (Homo sapiens) (P10415 whole entry, looked up): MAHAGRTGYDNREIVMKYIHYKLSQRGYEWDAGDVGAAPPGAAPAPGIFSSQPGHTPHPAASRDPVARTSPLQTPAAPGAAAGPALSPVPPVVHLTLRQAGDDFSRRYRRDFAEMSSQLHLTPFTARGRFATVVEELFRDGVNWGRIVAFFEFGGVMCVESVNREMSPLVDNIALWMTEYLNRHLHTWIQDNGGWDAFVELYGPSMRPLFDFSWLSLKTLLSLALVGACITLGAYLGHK

Cc1occc(=O)c1O
not listed: [14] | [15]
inactive: all other assays above

COC(=O)[C@H]1[C@H]2C[C@@H]3c4[nH]c5cc(OC)ccc5c4CCN3C[C@H]2C[C@@H](OC(=O)c2cc(OC)c(OC)c(OC)c2)[C@@H]1OC
inactive: [3] | [4] | [5] | BCL2L11 (gene 10018) | [15] | Caspase-3 (Homo sapiens) | [9] | [11]
active: [14] 42.2 µM | [2] 25.9 µM | [6] 60.8 µM | [7] 55.6 µM | [8] 42.2 µM | [10] 9.74 µM | [12] 61.7 µM | [13] 63.4 µM | CYP2C8 (gene 1558) 63.5 µM | CYP2C9 (gene 1559) 60.9 µM | CYP2E1 (gene 1571) 49.3 µM

CCc1cc(C2=C(C(=O)O)N(c3ccccc3C(F)(F)F)S(=O)(=O)c3ccccc32)cc2c1OCO2
active: [2] 30.9 µM | [4] 50 µM | [6] 65 µM | [7] 77.2 µM | [8] 79.9 µM | [12] 90.5 µM | [13] 91.9 µM | CYP2C8 (gene 1558) 91.7 µM | CYP2C9 (gene 1559) 86.1 µM | CYP2E1 (gene 1571) 56.8 µM
inactive: [14] | [3] | [5] | BCL2L11 (gene 10018) | Caspase-3 (Homo sapiens) | [9] | [11]

O=C(O)c1cccnc1
not listed: [1] | CYP2C9 (gene 1559)
inactive: all other assays above

OCC(CO)n1cnc(-c2ccc(F)cc2)c1-c1ccnc(Oc2ccccc2)n1
active: [6] 28.4 µM | [12] 22.6 µM | [13] 12.4 µM | CYP2E1 (gene 1571) 15.5 µM
not listed: [1] | [10] | [15]
inactive: all other assays above

O=C(Oc1ccccc1)c1cccc(C(=O)Oc2ccccc2)c1
active: [10] 52.2 µM | [12] 15.9 µM
not listed: [8] | [14] | [15]
inactive: all other assays above

Oc1ccc(O)cc1
active: [10] 50 µM
not listed: [1]
inactive: all other assays above

O=C(N[C@@H](c1ccccc1)[C@@H]1CCCCN1)c1cccc(C(F)(F)F)c1Cl
active: [1] 11.4 µM | [2] 10.8 µM | [5] 78.2 µM | [6] 25.5 µM | BCL2L11 (gene 10018) 85.7 µM | Caspase-3 (Homo sapiens) 50 µM | [11] 82.8 µM | [12] 32.7 µM | [13] 78.8 µM | CYP2C9 (gene 1559) 36.1 µM | CYP2E1 (gene 1571) 13.1 µM
inactive: [3] | [4] | [7] | [15] | [9] | CYP2C8 (gene 1558)

CC(=O)O
not listed: [10] | [14] | [15]
inactive: all other assays above

CN(C)C(=O)NC1(c2ccccc2)CCN(CCC[C@]2(c3ccc(Cl)c(Cl)c3)CCCN(C(=O)c3ccccc3)C2)CC1
active: [2] 24 µM | [4] 19.6 µM | [5] 12.5 µM | [7] 21.3 µM | [12] 20 µM | [13] 23.6 µM | CYP2C9 (gene 1559) 19.7 µM | CYP2E1 (gene 1571) 17.7 µM
not listed: [1] | [15]
inactive: all other assays above

CCC(C)N(C)C(=O)c1cc2ccccc2c(-c2ccccc2Cl)n1 (configuration not stated)
active: [6] 31.8 µM | BCL2L11 (gene 10018) 31.8 µM | [10] 50.5 µM | [12] 1.38 µM | [13] 4.31 µM | CYP2C8 (gene 1558) 1.77 µM | CYP2E1 (gene 1571) 14.1 µM
not listed: [8] | [14] | [15]
inactive: all other assays above

O=C(O)CN(CC(=O)O)CC(=O)O
not listed: [10] | [14]
inactive: all other assays above

CC(C)c1cccc(C(C)C)c1
not listed: [9] | [10] | [14]
inactive: all other assays above

CCCCCCCC(=O)OC
active: CYP2C8 (gene 1558) 12 µM
not listed: [10] | [14]
inactive: all other assays above
